Measurements as given in ChEMBL document CHEMBL1961873, “Compounds: GSK PKIS; Assays: Nanosyn kinase panel” (2012).

How the values were obtained:
[1] = molecular target: T1, Mitogen-activated protein kinase 12 (Homo sapiens) (UniProt P53778); conditions: at 1 µM;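 further: values are averaged p38gamma kinase inhibition readings, compounds tested at 1 µM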
T1 sequence (whole entry): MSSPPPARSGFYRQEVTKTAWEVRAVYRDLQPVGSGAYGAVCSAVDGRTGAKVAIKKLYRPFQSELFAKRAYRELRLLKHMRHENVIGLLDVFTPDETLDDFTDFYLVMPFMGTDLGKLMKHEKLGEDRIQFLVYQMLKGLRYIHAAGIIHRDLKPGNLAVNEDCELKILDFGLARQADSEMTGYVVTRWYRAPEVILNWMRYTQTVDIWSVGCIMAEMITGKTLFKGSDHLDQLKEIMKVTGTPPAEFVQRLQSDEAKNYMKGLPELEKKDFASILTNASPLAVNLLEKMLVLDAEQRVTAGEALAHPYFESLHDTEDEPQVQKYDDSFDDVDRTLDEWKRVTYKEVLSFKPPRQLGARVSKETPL

[2] = molecular target: SRSF protein kinase 1 (Homo sapiens) (UniProt Q96SB4); conditions: at 0.1 µM
SRSF protein kinase 1 (Homo sapiens), sequence (Q96SB4 whole entry, canonical isoform): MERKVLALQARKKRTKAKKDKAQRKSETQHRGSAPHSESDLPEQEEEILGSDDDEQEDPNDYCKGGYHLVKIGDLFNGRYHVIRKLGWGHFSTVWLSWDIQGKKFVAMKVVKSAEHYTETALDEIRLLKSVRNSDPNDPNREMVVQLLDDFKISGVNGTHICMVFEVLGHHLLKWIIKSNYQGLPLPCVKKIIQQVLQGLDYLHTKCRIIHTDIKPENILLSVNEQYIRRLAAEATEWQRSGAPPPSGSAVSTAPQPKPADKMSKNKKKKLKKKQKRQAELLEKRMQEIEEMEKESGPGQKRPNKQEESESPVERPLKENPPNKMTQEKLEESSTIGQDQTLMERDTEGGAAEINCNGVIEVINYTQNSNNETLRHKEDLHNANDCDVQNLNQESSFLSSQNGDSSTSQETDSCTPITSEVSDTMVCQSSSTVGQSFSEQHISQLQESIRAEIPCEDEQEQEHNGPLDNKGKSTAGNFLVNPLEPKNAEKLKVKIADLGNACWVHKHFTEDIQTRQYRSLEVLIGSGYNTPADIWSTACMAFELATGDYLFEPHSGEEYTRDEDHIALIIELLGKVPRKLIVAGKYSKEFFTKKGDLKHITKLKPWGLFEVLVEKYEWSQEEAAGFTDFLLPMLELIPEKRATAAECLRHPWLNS

[3] = molecular target: SRSF protein kinase 1 (Homo sapiens) (UniProt Q96SB4); conditions: at 1 µM
[4] = molecular target: Phosphatidylinositol 4,5-bisphosphate 3-kinase catalytic subunit alpha isoform (Homo sapiens) (UniProt P42336); conditions: at 0.1 µM
Phosphatidylinositol 4,5-bisphosphate 3-kinase catalytic subunit alpha isoform (Homo sapiens), sequence (P42336 whole entry, canonical isoform): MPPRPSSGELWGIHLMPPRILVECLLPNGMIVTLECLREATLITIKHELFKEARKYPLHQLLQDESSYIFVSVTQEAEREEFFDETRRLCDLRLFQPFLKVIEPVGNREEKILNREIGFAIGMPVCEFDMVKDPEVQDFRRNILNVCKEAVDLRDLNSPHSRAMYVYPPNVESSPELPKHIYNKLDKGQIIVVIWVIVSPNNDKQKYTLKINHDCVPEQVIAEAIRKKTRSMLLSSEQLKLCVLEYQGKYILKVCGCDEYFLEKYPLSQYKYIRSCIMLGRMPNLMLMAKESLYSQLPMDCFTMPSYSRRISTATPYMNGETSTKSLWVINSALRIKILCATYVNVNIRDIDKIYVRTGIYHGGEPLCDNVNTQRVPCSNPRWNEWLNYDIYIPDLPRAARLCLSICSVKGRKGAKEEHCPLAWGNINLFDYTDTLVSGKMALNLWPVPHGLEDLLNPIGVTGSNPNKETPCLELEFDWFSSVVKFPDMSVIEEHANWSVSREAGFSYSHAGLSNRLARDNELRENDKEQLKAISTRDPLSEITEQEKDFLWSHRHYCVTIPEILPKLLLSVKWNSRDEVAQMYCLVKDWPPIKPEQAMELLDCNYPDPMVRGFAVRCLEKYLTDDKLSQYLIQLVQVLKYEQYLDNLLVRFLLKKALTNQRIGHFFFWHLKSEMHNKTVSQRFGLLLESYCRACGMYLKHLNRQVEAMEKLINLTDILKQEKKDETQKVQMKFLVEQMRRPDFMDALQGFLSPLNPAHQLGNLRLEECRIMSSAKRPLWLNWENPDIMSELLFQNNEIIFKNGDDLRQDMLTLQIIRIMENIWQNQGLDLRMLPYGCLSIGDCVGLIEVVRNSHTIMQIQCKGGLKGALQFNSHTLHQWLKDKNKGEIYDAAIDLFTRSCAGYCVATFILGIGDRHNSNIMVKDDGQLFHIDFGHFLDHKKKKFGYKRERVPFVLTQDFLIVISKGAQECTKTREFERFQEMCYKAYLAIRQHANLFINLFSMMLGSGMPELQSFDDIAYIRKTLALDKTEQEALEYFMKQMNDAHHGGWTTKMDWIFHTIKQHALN

[5] = molecular target: Phosphatidylinositol 4,5-bisphosphate 3-kinase catalytic subunit alpha isoform (Homo sapiens) (UniProt P42336); conditions: at 1 µM
[6] = molecular target: T2, Phosphatidylinositol 4,5-bisphosphate 3-kinase catalytic subunit delta isoform (Homo sapiens) (UniProt O00329); conditions: at 0.1 µM
T2 sequence (whole entry): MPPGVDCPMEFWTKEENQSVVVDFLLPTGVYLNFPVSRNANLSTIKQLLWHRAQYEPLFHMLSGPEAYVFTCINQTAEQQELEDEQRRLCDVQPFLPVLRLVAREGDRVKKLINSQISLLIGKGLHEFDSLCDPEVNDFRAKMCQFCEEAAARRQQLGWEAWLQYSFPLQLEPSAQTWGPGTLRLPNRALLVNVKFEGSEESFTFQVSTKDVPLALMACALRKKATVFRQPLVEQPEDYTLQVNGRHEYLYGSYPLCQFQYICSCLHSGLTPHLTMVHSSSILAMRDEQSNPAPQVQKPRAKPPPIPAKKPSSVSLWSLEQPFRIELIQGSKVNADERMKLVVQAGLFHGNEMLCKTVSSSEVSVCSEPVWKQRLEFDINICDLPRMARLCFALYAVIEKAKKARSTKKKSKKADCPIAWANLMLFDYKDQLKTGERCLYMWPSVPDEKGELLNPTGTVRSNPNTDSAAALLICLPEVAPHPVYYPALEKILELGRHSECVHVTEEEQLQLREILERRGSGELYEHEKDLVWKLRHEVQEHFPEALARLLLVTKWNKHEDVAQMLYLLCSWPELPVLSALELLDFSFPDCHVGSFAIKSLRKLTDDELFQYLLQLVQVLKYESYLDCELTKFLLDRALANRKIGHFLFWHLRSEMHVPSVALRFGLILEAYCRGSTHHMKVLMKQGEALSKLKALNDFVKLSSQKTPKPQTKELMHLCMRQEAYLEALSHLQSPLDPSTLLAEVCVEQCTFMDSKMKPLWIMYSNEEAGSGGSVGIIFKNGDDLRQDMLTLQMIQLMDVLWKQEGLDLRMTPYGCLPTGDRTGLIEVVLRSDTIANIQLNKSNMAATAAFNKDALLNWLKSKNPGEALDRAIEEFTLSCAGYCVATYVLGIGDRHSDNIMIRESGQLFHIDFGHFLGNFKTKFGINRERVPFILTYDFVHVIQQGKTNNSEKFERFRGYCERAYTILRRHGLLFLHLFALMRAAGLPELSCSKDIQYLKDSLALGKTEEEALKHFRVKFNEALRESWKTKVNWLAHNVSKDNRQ

[7] = molecular target: T2, Phosphatidylinositol 4,5-bisphosphate 3-kinase catalytic subunit delta isoform (Homo sapiens); conditions: at 1 µM
[8] = molecular target: Phosphatidylinositol 4-kinase beta (Homo sapiens) (UniProt Q9UBF8); conditions: at 0.1 µM
Phosphatidylinositol 4-kinase beta (Homo sapiens), sequence (Q9UBF8 2-816 limits assumed): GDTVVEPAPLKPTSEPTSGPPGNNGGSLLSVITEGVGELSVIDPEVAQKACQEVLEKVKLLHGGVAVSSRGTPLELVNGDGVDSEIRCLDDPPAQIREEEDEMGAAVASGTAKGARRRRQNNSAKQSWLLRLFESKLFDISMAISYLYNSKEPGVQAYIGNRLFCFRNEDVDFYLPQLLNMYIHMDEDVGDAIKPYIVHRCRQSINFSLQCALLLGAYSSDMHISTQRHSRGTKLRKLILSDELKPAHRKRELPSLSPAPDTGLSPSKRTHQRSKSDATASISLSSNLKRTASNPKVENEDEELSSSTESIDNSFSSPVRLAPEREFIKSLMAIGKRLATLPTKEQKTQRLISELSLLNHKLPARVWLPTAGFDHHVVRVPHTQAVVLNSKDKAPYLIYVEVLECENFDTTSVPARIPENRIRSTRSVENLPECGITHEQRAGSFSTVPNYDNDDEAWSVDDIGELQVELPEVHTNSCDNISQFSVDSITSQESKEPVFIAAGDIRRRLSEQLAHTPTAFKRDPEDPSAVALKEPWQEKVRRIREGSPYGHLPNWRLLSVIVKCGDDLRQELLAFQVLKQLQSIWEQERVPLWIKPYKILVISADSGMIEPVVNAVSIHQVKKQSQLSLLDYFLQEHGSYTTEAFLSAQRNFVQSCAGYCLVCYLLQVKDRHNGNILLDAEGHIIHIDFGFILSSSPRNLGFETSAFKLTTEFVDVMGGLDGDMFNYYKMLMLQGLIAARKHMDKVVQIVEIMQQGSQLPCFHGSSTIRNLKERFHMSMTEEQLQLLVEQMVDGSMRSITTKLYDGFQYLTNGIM

[9] = molecular target: Phosphatidylinositol 4-kinase beta (Homo sapiens) (UniProt Q9UBF8); conditions: at 1 µM
[10] = molecular target: Sphingosine kinase 1 (Homo sapiens) (UniProt Q9NYA1); conditions: at 0.1 µM
Sphingosine kinase 1 (Homo sapiens), sequence (Q9NYA1 whole entry): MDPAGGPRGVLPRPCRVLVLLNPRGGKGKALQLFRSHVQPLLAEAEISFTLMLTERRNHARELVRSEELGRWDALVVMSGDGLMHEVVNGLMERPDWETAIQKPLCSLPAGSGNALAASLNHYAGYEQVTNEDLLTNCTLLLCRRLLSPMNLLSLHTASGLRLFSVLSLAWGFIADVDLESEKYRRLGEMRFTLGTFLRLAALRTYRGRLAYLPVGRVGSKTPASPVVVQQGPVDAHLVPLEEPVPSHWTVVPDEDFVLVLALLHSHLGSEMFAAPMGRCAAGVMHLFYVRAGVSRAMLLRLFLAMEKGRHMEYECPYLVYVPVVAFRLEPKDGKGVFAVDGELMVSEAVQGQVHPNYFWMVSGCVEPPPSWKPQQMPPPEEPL

[11] = molecular target: Sphingosine kinase 1 (Homo sapiens) (UniProt Q9NYA1); conditions: at 1 µM
[12] = molecular target: T3, Sphingosine kinase 2 (Homo sapiens) (UniProt Q9NRA0); conditions: at 0.1 µM
T3 sequence (whole entry): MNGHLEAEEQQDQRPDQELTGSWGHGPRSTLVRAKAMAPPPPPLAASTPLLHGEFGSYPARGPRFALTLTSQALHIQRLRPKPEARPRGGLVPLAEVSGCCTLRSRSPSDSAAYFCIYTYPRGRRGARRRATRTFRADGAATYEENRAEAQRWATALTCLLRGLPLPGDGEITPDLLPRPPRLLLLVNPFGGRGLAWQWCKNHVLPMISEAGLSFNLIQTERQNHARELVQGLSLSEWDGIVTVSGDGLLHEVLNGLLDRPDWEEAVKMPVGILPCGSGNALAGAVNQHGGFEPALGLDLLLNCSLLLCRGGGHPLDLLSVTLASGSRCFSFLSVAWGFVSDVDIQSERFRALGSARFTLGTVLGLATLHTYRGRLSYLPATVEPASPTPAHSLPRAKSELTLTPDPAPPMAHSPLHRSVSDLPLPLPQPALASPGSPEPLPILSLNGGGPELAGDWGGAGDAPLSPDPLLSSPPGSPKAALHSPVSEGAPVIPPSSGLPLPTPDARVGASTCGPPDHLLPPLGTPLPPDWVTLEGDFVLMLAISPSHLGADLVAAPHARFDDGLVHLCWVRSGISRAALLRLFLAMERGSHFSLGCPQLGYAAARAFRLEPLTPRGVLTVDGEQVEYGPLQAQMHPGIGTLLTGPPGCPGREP

[13] = molecular target: T3, Sphingosine kinase 2 (Homo sapiens); conditions: at 1 µM
[14] = molecular target: Casein kinase II subunit alpha (Homo sapiens) (UniProt P68400); conditions: at 0.1 µM
Casein kinase II subunit alpha (Homo sapiens), sequence (P68400 whole entry, looked up): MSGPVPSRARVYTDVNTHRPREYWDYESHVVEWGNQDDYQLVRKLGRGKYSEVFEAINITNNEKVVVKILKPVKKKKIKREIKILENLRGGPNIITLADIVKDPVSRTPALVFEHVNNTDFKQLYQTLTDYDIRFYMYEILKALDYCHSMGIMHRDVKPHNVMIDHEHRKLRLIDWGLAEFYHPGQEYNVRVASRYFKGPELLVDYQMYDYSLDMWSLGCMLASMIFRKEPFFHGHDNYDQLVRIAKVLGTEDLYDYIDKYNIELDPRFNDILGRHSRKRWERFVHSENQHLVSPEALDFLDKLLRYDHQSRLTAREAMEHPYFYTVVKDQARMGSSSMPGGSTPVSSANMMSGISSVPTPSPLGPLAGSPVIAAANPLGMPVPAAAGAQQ

[15] = molecular target: Casein kinase II subunit alpha (Homo sapiens) (UniProt P68400); conditions: at 1 µM
[16] = molecular target: T4, Inhibitor of nuclear factor kappa-B kinase subunit alpha (Homo sapiens) (UniProt O15111); conditions: at 0.1 µM
T4 sequence (whole entry): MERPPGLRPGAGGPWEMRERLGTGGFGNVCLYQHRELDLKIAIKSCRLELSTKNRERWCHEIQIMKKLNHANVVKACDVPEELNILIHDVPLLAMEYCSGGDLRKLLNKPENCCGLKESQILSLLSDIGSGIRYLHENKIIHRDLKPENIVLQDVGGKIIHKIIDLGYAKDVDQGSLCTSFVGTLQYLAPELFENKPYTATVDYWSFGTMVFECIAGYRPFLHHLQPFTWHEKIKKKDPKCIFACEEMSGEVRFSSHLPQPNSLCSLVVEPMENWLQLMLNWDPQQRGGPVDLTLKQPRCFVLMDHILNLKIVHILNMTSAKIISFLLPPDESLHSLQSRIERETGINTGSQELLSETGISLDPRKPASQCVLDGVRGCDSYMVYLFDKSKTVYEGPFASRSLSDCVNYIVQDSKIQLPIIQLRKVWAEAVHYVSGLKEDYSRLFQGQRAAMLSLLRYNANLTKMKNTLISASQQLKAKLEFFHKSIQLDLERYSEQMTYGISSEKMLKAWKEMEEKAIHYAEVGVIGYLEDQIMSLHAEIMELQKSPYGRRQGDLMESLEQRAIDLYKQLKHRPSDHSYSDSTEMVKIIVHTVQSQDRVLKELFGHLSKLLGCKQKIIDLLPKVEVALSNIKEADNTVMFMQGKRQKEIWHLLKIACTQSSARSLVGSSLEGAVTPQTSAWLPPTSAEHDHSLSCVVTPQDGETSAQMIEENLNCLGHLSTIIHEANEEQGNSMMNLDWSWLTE

[17] = molecular target: T4, Inhibitor of nuclear factor kappa-B kinase subunit alpha (Homo sapiens); conditions: at 1 µM
[18] = molecular target: T5, Inhibitor of nuclear factor kappa-B kinase subunit beta (Homo sapiens) (UniProt O14920); conditions: at 0.1 µM
T5 sequence (whole entry): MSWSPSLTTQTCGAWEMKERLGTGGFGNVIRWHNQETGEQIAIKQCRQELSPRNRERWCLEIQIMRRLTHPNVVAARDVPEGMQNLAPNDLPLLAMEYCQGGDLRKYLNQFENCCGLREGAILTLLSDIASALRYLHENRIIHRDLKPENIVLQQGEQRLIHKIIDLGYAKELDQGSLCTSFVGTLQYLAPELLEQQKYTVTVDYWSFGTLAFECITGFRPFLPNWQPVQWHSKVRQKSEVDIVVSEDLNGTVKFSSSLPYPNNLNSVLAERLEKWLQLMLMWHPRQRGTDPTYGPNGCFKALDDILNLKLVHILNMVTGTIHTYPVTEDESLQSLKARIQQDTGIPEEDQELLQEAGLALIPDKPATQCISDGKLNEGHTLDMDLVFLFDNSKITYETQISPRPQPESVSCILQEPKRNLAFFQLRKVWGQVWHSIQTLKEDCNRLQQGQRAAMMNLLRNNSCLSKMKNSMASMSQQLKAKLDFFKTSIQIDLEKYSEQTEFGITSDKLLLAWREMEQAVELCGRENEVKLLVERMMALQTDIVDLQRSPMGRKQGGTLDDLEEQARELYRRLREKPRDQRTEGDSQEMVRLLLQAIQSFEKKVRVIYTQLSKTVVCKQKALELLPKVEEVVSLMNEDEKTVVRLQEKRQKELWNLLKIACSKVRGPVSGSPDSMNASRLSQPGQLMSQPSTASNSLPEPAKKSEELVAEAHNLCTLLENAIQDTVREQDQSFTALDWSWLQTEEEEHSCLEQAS

[19] = molecular target: T5, Inhibitor of nuclear factor kappa-B kinase subunit beta (Homo sapiens); conditions: at 1 µM
[20] = molecular target: T6, Inhibitor of nuclear factor kappa-B kinase subunit epsilon (Homo sapiens) (UniProt Q14164); conditions: at 0.1 µM;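 further: mean inhibition of IKKε reported, from the GSK PKIS dataset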
T6 sequence (whole entry): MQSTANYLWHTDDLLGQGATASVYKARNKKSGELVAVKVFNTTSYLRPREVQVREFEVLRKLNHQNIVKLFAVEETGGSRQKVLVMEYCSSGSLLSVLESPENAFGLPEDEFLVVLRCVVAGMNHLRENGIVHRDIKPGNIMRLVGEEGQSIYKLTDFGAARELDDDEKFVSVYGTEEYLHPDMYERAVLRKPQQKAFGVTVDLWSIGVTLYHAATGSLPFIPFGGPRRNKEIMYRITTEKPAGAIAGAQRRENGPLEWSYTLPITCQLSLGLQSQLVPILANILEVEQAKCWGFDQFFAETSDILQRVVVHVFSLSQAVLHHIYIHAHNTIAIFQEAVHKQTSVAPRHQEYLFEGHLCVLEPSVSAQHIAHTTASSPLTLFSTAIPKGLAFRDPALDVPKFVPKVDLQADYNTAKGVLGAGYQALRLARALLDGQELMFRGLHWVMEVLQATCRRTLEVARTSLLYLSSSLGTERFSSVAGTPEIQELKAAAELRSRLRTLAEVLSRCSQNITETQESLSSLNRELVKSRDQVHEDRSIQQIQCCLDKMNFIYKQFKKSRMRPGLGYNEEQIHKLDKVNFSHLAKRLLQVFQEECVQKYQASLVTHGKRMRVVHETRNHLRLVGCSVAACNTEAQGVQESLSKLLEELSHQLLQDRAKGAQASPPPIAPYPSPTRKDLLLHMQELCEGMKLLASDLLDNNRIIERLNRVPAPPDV

Row | SMILES | inhibition [1] [%] | inhibition [2] [%] | inhibition [3] [%] | inhibition [4] [%] | inhibition [5] [%] | inhibition [6] [%] | inhibition [7] [%] | inhibition [8] [%] | inhibition [9] [%] | inhibition [10] [%] | inhibition [11] [%] | inhibition [12] [%] | inhibition [13] [%] | inhibition [14] [%] | inhibition [15] [%] | inhibition [16] [%] | inhibition [17] [%] | inhibition [18] [%] | inhibition [19] [%] | inhibition [20] [%]
1 | CC1=C(C(=O)Nc2ccc3[nH]nc(C)c3c2)C(c2ccc(C(F)(F)F)cc2)CC(=O)N1 (stereo not given) | 2.82 | -1.2 | -2.95 | 2.05 | 2.21 | 2.89 | 3.84 | 4.33 | -1.82 | 0.96 | -1.2 | -0.06 | -2.04 | 1.79 | 2.97 | 3.27 | -5.37 | 2.18 | 0.69 | 0.85
2 | FC(F)(F)CNc1nccc(-c2cnn3ncccc23)n1 | 4.71 | -3.11 | -3.13 | 2.55 | 3.51 | 0.99 | 2.05 | 2.04 | 5.22 | -2.3 | -0.16 | -1.21 | -4.21 | 9.47 | 3.8 | 1.92 | 9.86 | 4.92 | 5.42 | 6.69
3 | c1ccc(-c2n[nH]cc2-c2ccnc(-c3ccc(OCCn4ccnc4)cc3)c2)nc1 | 0.72 | 0.42 | -0.94 | 0.67 | 3.3 | 1.43 | 1.91 | -2.63 | 7.03 | 2.34 | -1.64 | -0.27 | 0.04 | 1.26 | 2.53 | 4.99 | 3.64 | 0.37 | -0.43 | 0.86
